# Assay results as given in PubChem BioAssay AID1159580 (chemical genetic matrix, 2015).
# Among all 5,500 compounds or so, about 2,000 (36%) were called active. Inconclusive results (about 18%) are left out. The list shows a part of the results. Unmarked numbers belong to inactive results. No stated cut-off is given here; in the data, active means normalized growth mostly below about 0.91 (no sharp cut-off); inconclusive means no clear call, values can overlap the other calls; inactive means mostly above about 0.92.
# Experiment: chemical genetic growth profiling, strain panel (AID 1159580);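 further: tested at 20 µM; growth read once vehicle control cultures reached saturation at 30 °C; 1 = growth at the plate median or of vehicle wells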
# Details: growth OD
smiles,measurement,setting,value
CC[C@@H](C(=O)[C@@H](C)[C@@H](O)[C@H](C)[C@@H]1O[C@@H]([C@@H](CC)C(=O)O)CC[C@@H]1C)[C@H]1OC2(C=C[C@@H](O)[C@]3(CC[C@@](C)([C@H]4CC[C@](O)(CC)[C@H](C)O4)O3)O2)[C@H](C)C[C@@H]1C (some centres undefined),normalized growth,"S. cerevisiae deletion strains, locus YJR066W, strain TOR1, stronger effect = lower value",0.237 (active)
same,normalized growth,"S. cerevisiae deletion strains, locus YKL009W, strain mrt4, stronger effect = lower value",0.934
same,normalized growth,"S. cerevisiae deletion strains, locus YKL068W, stronger effect = lower value",1.02
same,normalized growth,"S. cerevisiae deletion strains, locus YKL085W, strain MDH1 (second series), stronger effect = lower value",0.812 (active)
same,normalized growth,"S. cerevisiae deletion strains, locus YKL085W, strain MDH1, stronger effect = lower value",0.812 (active)
same,normalized growth,"S. cerevisiae deletion strains, locus YKL160W, strain elf1, stronger effect = lower value",0.879 (active)
same,normalized growth,"S. cerevisiae deletion strains, locus YKL190W, strain CNB1, stronger effect = lower value",0.925
same,normalized growth,"S. cerevisiae deletion strains, locus YKR001C, strain vps1, stronger effect = lower value",0.108 (active)
same,normalized growth,"S. cerevisiae deletion strains, locus YKR026C, strain gcn3, stronger effect = lower value",0.933
same,normalized growth,"S. cerevisiae deletion strains, locus YKR091W, strain srl3, stronger effect = lower value",0.937
same,normalized growth,"S. cerevisiae deletion strains, locus YLL001W, strain dnm1, stronger effect = lower value",0.833 (active)
same,normalized growth,"S. cerevisiae deletion strains, locus YLL026W, stronger effect = lower value",0.892 (active)
same,normalized growth,"S. cerevisiae deletion strains, locus YLL041C, strain sdh2, stronger effect = lower value",0.926 (active)
same,normalized growth,"S. cerevisiae deletion strains, locus YLR027C, strain aat2, stronger effect = lower value",0.858 (active)
same,normalized growth,"S. cerevisiae deletion strains, locus YLR039C, strain RIC1, stronger effect = lower value",0.294 (active)
same,normalized growth,"S. cerevisiae deletion strains, locus YLR058C, strain SHM2, stronger effect = lower value",0.935
same,normalized growth,"S. cerevisiae deletion strains, locus YLR102C, strain apc9, stronger effect = lower value",0.905 (active)
same,normalized growth,"S. cerevisiae deletion strains, locus YLR113W, strain HOG1, stronger effect = lower value",0.176 (active)
same,normalized growth,"S. cerevisiae deletion strains, locus YLR221C, strain rsa3, stronger effect = lower value",0.856 (active)
same,normalized growth,"S. cerevisiae deletion strains, locus YLR258W, strain gsy2, stronger effect = lower value",0.842 (active)
same,normalized growth,"S. cerevisiae deletion strains, locus YLR262C, strain YPT6 (second series), stronger effect = lower value",0.662 (active)
same,normalized growth,"S. cerevisiae deletion strains, locus YLR262C, strain YPT6, stronger effect = lower value",0.183 (active)
same,normalized growth,"S. cerevisiae deletion strains, locus YLR268W, strain sec22, stronger effect = lower value",0.843 (active)
same,normalized growth,"S. cerevisiae deletion strains, locus YLR320W, strain mms22, stronger effect = lower value",0.928
same,normalized growth,"S. cerevisiae deletion strains, locus YLR330W, strain CHS5, stronger effect = lower value",0.927
same,normalized growth,"S. cerevisiae deletion strains, locus YLR342W, strain FKS1 (second series), stronger effect = lower value",0.821
same,normalized growth,"S. cerevisiae deletion strains, locus YLR342W, strain FKS1, stronger effect = lower value",0.852 (active)
same,normalized growth,"S. cerevisiae deletion strains, locus YLR357W, strain rsc2, stronger effect = lower value",0.988
same,normalized growth,"S. cerevisiae deletion strains, locus YLR370C, strain arc18, stronger effect = lower value",0.608 (active)
same,normalized growth,"S. cerevisiae deletion strains, locus YLR371W, strain rom2, stronger effect = lower value",0.624 (active)
same,normalized growth,"S. cerevisiae deletion strains, locus YLR384C, strain iki3, stronger effect = lower value",0.954
same,normalized growth,"S. cerevisiae deletion strains, locus YLR418C, strain cdc73, stronger effect = lower value",0.681 (active)
same,normalized growth,"S. cerevisiae deletion strains, locus YML016C, strain PPZ1, stronger effect = lower value",0.978
same,normalized growth,"S. cerevisiae deletion strains, locus YML032C, strain rad52, stronger effect = lower value",0.882 (active)
same,normalized growth,"S. cerevisiae deletion strains, locus YML120C, strain ndi1, stronger effect = lower value",0.847 (active)
same,normalized growth,"S. cerevisiae deletion strains, locus YML124C, strain tub3, stronger effect = lower value",0.887 (active)
same,normalized growth,"S. cerevisiae deletion strains, locus YMR058W, strain fet3, stronger effect = lower value",0.908
same,normalized growth,"S. cerevisiae deletion strains, locus YMR078C, strain ctf18, stronger effect = lower value",0.937
same,normalized growth,"S. cerevisiae deletion strains, locus YMR125W, strain sto1, stronger effect = lower value",0.932
same,normalized growth,"S. cerevisiae deletion strains, locus YMR129W, stronger effect = lower value",0.937
same,normalized growth,"S. cerevisiae deletion strains, locus YMR205C, strain PFK2, stronger effect = lower value",0.79 (active)
same,normalized growth,"S. cerevisiae deletion strains, locus YMR223W, strain ubp8, stronger effect = lower value",0.838 (active)
same,normalized growth,"S. cerevisiae deletion strains, locus YMR231W, strain pep5, stronger effect = lower value",0.0726 (active)
same,normalized growth,"S. cerevisiae deletion strains, locus YMR307W, strain GAS1, stronger effect = lower value",0.801
same,normalized growth,"S. cerevisiae deletion strains, locus YNL067W, strain RPL9B, stronger effect = lower value",0.963
same,normalized growth,"S. cerevisiae deletion strains, locus YNL071W, strain lat1, stronger effect = lower value",0.96
same,normalized growth,"S. cerevisiae deletion strains, locus YNL128W, strain TEP1, stronger effect = lower value",0.969
same,normalized growth,"S. cerevisiae deletion strains, locus YNL153C, strain GIM3, stronger effect = lower value",0.911
same,normalized growth,"S. cerevisiae deletion strains, locus YNL183C, strain NPR1, stronger effect = lower value",0.143 (active)
same,normalized growth,"S. cerevisiae deletion strains, locus YNL209W, strain ssb2, stronger effect = lower value",0.916 (active)
same,normalized growth,"S. cerevisiae deletion strains, locus YNL233W, strain BNI4, stronger effect = lower value",0.861 (active)
same,normalized growth,"S. cerevisiae deletion strains, locus YNL248C, strain rpa49, stronger effect = lower value",0.95
same,normalized growth,"S. cerevisiae deletion strains, locus YNL250W, strain rad50, stronger effect = lower value",0.868 (active)
same,normalized growth,"S. cerevisiae deletion strains, locus YNL271C, strain bni1, stronger effect = lower value",0.814 (active)
same,normalized growth,"S. cerevisiae deletion strains, locus YNL298W, strain CLA4, stronger effect = lower value",0.439 (active)
same,normalized growth,"S. cerevisiae deletion strains, locus YNL307C, strain MCK1, stronger effect = lower value",0.862 (active)
same,normalized growth,"S. cerevisiae deletion strains, locus YNL322C, strain KRE1 (second series), stronger effect = lower value",0.963
same,normalized growth,"S. cerevisiae deletion strains, locus YNR049C, strain mso1, stronger effect = lower value",0.923
same,normalized growth,"S. cerevisiae deletion strains, locus YNR052C, strain pop2, stronger effect = lower value",0.735 (active)
same,normalized growth,"S. cerevisiae deletion strains, locus YOL006C, strain TOP1, stronger effect = lower value",0.192 (active)
same,normalized growth,"S. cerevisiae deletion strains, locus YOL012C, strain htz1",1.26
same,normalized growth,"S. cerevisiae deletion strains, locus YOL147C, strain pex11, stronger effect = lower value",0.884 (active)
same,normalized growth,"S. cerevisiae deletion strains, locus YOR001W, strain rrp6, stronger effect = lower value",0.909
same,normalized growth,"S. cerevisiae deletion strains, locus YOR061W, strain CKA2, stronger effect = lower value",0.642 (active)
same,normalized growth,"S. cerevisiae deletion strains, locus YOR069W, strain VPS5, stronger effect = lower value",0.797 (active)
same,normalized growth,"S. cerevisiae deletion strains, locus YOR070C, strain gyp1, stronger effect = lower value",0.9 (active)
same,normalized growth,"S. cerevisiae deletion strains, locus YOR080W, strain dia2, stronger effect = lower value",0.961
same,normalized growth,"S. cerevisiae deletion strains, locus YOR083W, strain WHI5, stronger effect = lower value",0.855 (active)
same,normalized growth,"S. cerevisiae deletion strains, locus YOR106W, strain vam3, stronger effect = lower value",0.0692 (active)
same,normalized growth,"S. cerevisiae deletion strains, locus YOR136W, strain idh2, stronger effect = lower value",0.905 (active)
same,normalized growth,"S. cerevisiae deletion strains, locus YOR144C, strain elg1, stronger effect = lower value",0.885 (active)
same,normalized growth,"S. cerevisiae deletion strains, locus YOR184W, strain ser1, stronger effect = lower value",0.892
same,normalized growth,"S. cerevisiae deletion strains, locus YOR231W, strain MKK1, stronger effect = lower value",0.201 (active)
same,normalized growth,"S. cerevisiae deletion strains, locus YOR265W, strain rbl2, stronger effect = lower value",0.897 (active)
same,normalized growth,"S. cerevisiae deletion strains, locus YOR270C, strain vph1, stronger effect = lower value",0.287 (active)
same,normalized growth,"S. cerevisiae deletion strains, locus YOR290C, strain snf2, stronger effect = lower value",0.863 (active)
same,normalized growth,"S. cerevisiae deletion strains, locus YOR316C, strain cot1, stronger effect = lower value",0.908 (active)
same,normalized growth,"S. cerevisiae deletion strains, locus YPL051W, strain arl3, stronger effect = lower value",0.721 (active)
same,normalized growth,"S. cerevisiae deletion strains, locus YPL055C, strain LGE1, stronger effect = lower value",0.934
same,normalized growth,"S. cerevisiae deletion strains, locus YPL078C, strain atp4, stronger effect = lower value",0.939
same,normalized growth,"S. cerevisiae deletion strains, locus YPL106C, strain sse1, stronger effect = lower value",0.932
same,normalized growth,"S. cerevisiae deletion strains, locus YPL240C, strain hsp82, stronger effect = lower value",0.922 (active)
same,normalized growth,"S. cerevisiae deletion strains, locus YPL256C, strain CLN2, stronger effect = lower value",0.265 (active)
same,normalized growth,"S. cerevisiae deletion strains, locus YPR119W, strain clb2, stronger effect = lower value",0.92 (active)
same,normalized growth,"S. cerevisiae deletion strains, locus YPR141C, strain kar3, stronger effect = lower value",1
same,normalized growth,"S. cerevisiae deletion strains, locus YPR163C, strain tif3, stronger effect = lower value",0.538 (active)
same,normalized growth,"S. cerevisiae deletion strains, locus YPR167C, strain met16, stronger effect = lower value",0.865 (active)
same,normalized growth,"S. cerevisiae deletion strains, strain wtn01, stronger effect = lower value",0.815 (active)
same,normalized growth,"S. cerevisiae strains, strain wild type, stronger effect = lower value",0.925
